Reference: PubChem BioAssay (NCATS)
Records with an inconclusive call do not appear. Values without a mark were called inactive. Activity calls are given as the source filed them. Calls follow the shape of the dose curve; as a rule, active = well fitted inhibition curve with a large enough effect; inconclusive = small, poorly fitted or top-dose-only effect; inactive = no such curve, though single readings can be large or run the other way.

biological target: Chromobox protein homolog 1 (Homo sapiens) (UniProt P83916); experiment: qHTS Validation Assay for Inhibitors of HP1-beta Chromodomain Interactions with Methylated Histone Tails (AID 488953); settings: HP1-beta chromodomain / methylated histone peptide binding assay; series mostly up to 114 µM; activity change, negative = inhibition: at the top concentration; also: nearly all actives have a fitted effect of over 50% in size
Sequence (P83916 whole entry, looked up): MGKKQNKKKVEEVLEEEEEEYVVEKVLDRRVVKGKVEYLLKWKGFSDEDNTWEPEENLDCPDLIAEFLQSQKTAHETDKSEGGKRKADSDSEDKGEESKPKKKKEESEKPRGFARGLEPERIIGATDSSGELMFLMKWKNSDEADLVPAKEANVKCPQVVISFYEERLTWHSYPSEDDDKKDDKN
From the text: As our understanding of epigenetics expands, it is becoming clear that players in this field are potential targets for drug development. This area of epigenetic therapy has established applications for the treatment of cancer and neurological diseases. We have been involved in this field for a number of years and have performed high-throughput screens to identify the first small molecule inhibitors of protein methyltransferases. These methyltransferases target multiple substrates, and thus regulate many arms of an epigenetic pathway. The methylation of different substrates often generates docking sites for effector proteins that harbor binding domains (chromo, tudor, PHD, MBT and ANK repeats).
It has been proposed that the binding sites generated for different proteins by these post-translational modifcations mediate downstream effects on chromatin. Consistent with this theory, di- and tri-methylation of histone H3K9 facilitates the binding of heterochromatin protein HP1. The HP1 protein harbors a chromodomain that is responsible for the methyl-dependent interaction between HP1 and lysine 9 of histone H3. HP1 was first described in flies as a heterochromatin associated protein that can regulate gene silencing. It harbors a chromodomain that binds H3K9me3. In addition, it harbors a chromoshadow domain that interacts with a large number of proteins that are involved in heterochromatin formation and gene repression. There are three highly related HP1 isoforms. All three variants are associated with pericentric heterochromatin and it is not clear whether they have specific or redundant functions. MPP8 is also involved in the repression of gene in euchromatic regions (unpublished data) and like HP1 its chromodomain binds H3K9me3. MPP8 harbors an ankyrin repeat region that is likely involved in binding and recruiting interacting proteins with transcriptional repressive function, much like the chromoshadow domain of HP1 does.
We hypothesize that by inhibiting specific protein-protein interactions we will be able to develop compounds that block a single arm of an epigenetic pathway. The specificity attained by blocking a single protein-protein interaction will be far greater than that attained by blocking the enzyme that regulates one of many interactions.
Low-affinity protein-protein interactions (Kd in the single- to double-digit micromolar range) such as those discussed here have been very difficult to assay by traditional techniques such as fluorescence polarization or fluorescence resonance energy transfer. We have developed a sensitive chemiluminescence-based assay (Quinn, et al. 2009), which serves as the starting point for this project.
The following is a validation assay to identify lead compounds that can block methyl-dependent protein-protein interactions (specifically HP1-beta), which can be used as probes to analyze these methyl-driven interactions and perhaps even developed into targeted epigenetic therapies.
Assay Provider: Mark T. Bedford, MD Anderson
Screening Center PI: Austin, C.P.
Screening Center: NIH Chemical Genomics Center [NCGC]
To each well, 2 uL of HP1-beta protein (final 50 nM) and 1 uL biotinylated histone peptide trimethylated at Lys9 [b-H3(1-18)K9me3] (final 50 nM) was added in 1x PBS buffer, pH 7.4, containing 0.01% Tween-20 using a nanoliter dispenser. Formation of a protein-peptide complex proceeded at room temperature for 30 min. A Kalypsys pin-tool was employed to transfer 23 nL of library compound solution in DMSO to each well. Aurintricarboxylic acid (ATA) was used as an intraplate control with a 12-point titration in duplicate. Following a 30 min incubation of the protein-peptide complex with compounds at room temperature, a mixture of 40 ug/mL each streptavidin-coated donor and nickel chelate acceptor AlphaScreen beads (final 10 ug/mL) was added in a 1 uL dispense for a final volume of 4 uL. Plates were incubated protected from the light for 30 min at room temperature. […]
% is scaled to controls: 0 for no effect and ±100 for the full control effect; potency is read from the fitted curve at half-maximal effect.

Row | SMILES | activity change, negative = inhibition | Potency
1 | CCCCS(=N)(=O)CCC(N)C(=O)O (stereo not given) | -6.37% | –
2 | O=C(O)C1CCCN(CCC=C(c2ccccc2)c2ccccc2)C1 (stereo not given) | 7.45% | –
3 | OCc1ccc(-c2nn(Cc3ccccc3)c3ccccc23)o1 | – | 39.8 µM (active)
4 | CC1=C(C(=O)O)N2C(=O)[C@@H](NC(=O)C(N)c3ccccc3)[C@H]2SC1 (stereo not given in full) | -12.9% | –
5 | CC(=O)[C@H]1CC[C@H]2[C@@H]3CCC4=CC(=O)CC[C@]4(C)[C@H]3CC[C@]12C | -4.24% | –
6 | Cc1ccc(S(=O)(=O)N[C@@H](Cc2ccccc2)C(=O)CCl)cc1 | 7.32% | –
7 | CC(C)NCC(O)c1ccc(NS(C)(=O)=O)cc1 (stereo not given) | -7.84% | –
8 | CCN(CC)CC#CCOC(=O)C(O)(c1ccccc1)C1CCCCC1 (stereo not given) | -7.73% | –
9 | NC(=O)c1cccc(N)c1 | -1.58% | –
10 | NC(=O)c1ccc2[nH]ccc2c1 | -7.99% | –
11 | CCN1CCCC1CNC(=O)c1cc(S(N)(=O)=O)ccc1OC (stereo not given) | -8.51% | –
12 | CC1CC2C3CCC4=CC(=O)C=C[C@]4(C)[C@@]3(F)[C@@H](O)C[C@]2(C)[C@@]1(O)C(=O)CO (stereo not given in full) | -1.9% | –
13 | N[C@@H](Cc1ccc(O)c(O)c1)C(=O)O | – | 31.6 µM (active)
14 | COc1cc2ncnc(Nc3cccc(Cl)c3)c2cc1OC | -10.6% | –
15 | CCN(CC)CCn1c(=O)c(Cc2ccc(OC)cc2)nc2ccccc21 | 38.6% [at 57.1 µM] | –
